CYP2C19 inh: blockers of cytochrome P450 2C19 activity – biochemical, luminescence, ADME assay, primary screen; inhibition, % at 5 µM; P33261; 96,000 compounds, 21% hits; CYP2C19 Supersomes, luciferin-H EGE luminescence, 30 min; AID 778, 2007;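 active means CYP2C19 inhibition above a set limit at 5 µM in the primary screen, cut at about 50% in these data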;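 further: plate controls were negative control wells for no effect and 2.5 mM tranylcypromine positive control for full effect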
Target sequence (P33261 whole entry, looked up): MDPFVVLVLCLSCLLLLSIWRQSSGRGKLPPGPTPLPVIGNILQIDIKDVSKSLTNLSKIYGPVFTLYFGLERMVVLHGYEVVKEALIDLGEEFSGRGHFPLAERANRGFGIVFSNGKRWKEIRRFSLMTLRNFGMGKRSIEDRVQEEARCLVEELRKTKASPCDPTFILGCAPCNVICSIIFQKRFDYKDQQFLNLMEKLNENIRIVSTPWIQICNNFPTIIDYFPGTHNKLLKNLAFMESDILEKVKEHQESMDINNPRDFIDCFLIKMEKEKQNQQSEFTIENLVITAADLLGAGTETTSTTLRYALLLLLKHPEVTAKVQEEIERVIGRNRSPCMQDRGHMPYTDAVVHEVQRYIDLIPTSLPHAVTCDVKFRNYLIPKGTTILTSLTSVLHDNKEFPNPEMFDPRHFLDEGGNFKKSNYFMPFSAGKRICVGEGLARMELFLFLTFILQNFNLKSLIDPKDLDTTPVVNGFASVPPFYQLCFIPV
CYP2C9 act: human CYP2C9 activators, primary screen, biochemical, luminescence; Cytochrome P450 2C9 (Homo sapiens), P11712; recombinant CYP2C9, luciferin-H conversion; active compounds read high; factor 1 = untreated enzyme, 0 = blocked; activation factor at 5 µM; 96,000 compounds, 1.4% hits; AID 1024, 2008;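 active means activation factor of 2 or more for CYP2C9 at a 5 µM dose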;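 further: 0 = sulfaphenazole-blocked wells and 1 = vehicle-only wells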
CYP2C9 inh: blockers of cytochrome P450 2C9 activity – biochemical, luminescence, ADME assay, primary screen; inhibition, % at 5 µM; AID 777, 2007; P11712; 96,000 compounds, 20% hits; CYP2C9 Supersomes, luciferin-H conversion;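 active means blocking of liver enzyme CYP2C9 beyond about 50% at 5 µM, limit read from the data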
Measles CPE: compounds protecting cells from measles virus cytopathic effect, primary screen, measles RdRp inhibitor project, single point, MLSMR library, absorbance; Measles virus-infected cells, CPE protection; 140,000 compounds, 1.5% hits; protection (pct of control), % at 4 µM; in the data active means protection mostly above about 24%, no sharp cut-off; inactive means mostly below about 26%
CYP2C19 activ: human CYP2C19 activators, primary screen, biochemical, luminescence; recombinant CYP2C19, luciferin-H EGE luminescence; active compounds read high; 0 = fully inhibited enzyme, 1 = untreated enzyme; Cytochrome P450 2C19 (Homo sapiens), P33261; activation factor at 5 µM; 96,000 tested, under 10 active; AID 1025, 2008;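 active means activation factor of at least 2 at 5 µM in the primary screen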;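 further: 0 = wells with 2.5 mM tranylcypromine and 1 = vehicle-only wells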
Active calls of the source: *; nt = no result given. Most compounds without a hit are left out; they make up all but 22% or so of the library.

SMILES	CYP2C19 inh	CYP2C9 act	CYP2C9 inh	Measles CPE	CYP2C19 activ
Cc1ccc2[nH]c(=O)c3cc(C(=O)NCCN4CCN(C)CC4)sc3c2c1	-7	1	1	8	1.1
COc1ccc(NC(=O)CC2C(=O)N(c3ccc(F)cc3)C(=S)N2NC(=O)c2ccc(Cl)cc2)cc1 (centres undefined)	nt	nt	nt	13	nt
O=C(CCCSc1nc2ccccc2[nH]1)NCc1ccco1	17	2*	-102	0	0.8
O=C(CN1C(=O)CSC1=O)c1ccccc1	1	0.9	13	13	1
Cc1nnc(OCc2nc3ccccc3n2C)c2ccccc12	38	0.4	59*	1	0.6
COC(=O)c1c(C)[nH]c(C(=O)C(C)Sc2nnc(-c3cc(OC)c(OC)c(OC)c3)o2)c1C (centres undefined)	40	0.3	72*	34	0.6
COCCCn1c(SCC(=O)Nc2ccc(C(C)=O)cc2)nc2ccccc2c1=O	99*	0.3	71*	11	0
COCCCNC(=S)N1CCN(S(C)(=O)=O)CC1	nt	nt	nt	17	nt
CC(=O)Oc1c(S(=O)(=O)c2ccc(C)cc2)c(C)nn1-c1ccccc1	8	0.2	78*	15	0.9
O=C(NCc1ccccc1)C1CCN(C(=O)NCc2ccccc2)CC1	-7	1	3	5	1.1
COc1cccc(NC(=O)Nc2ccc3c(c2)N(C)C(=O)CS3)c1	65*	1	-4	7	0.4
COc1ccc(C(=O)CSc2cc(C)nc(SCC(=O)c3ccc(C)cc3)n2)cc1	nt	nt	nt	29	nt
O=C(CSc1nnc(-c2ccccc2Cl)n1Cc1ccco1)Nc1ccc2c(c1)OCCO2	90*	0.1	93*	6	0.1
Cn1nnnc1SCCNCc1cc(Cl)ccc1OCc1ccccc1	nt	nt	nt	0	nt
Cc1ccc(S(=O)(=O)Cn2nnnc2C(C)N2CCN(C(=O)c3ccco3)CC2)cc1 (centres undefined)	7	1.1	-6	56*	0.9
NC(=S)n1[nH]c(-c2ccc([N+](=O)[O-])cc2)c(N=Nc2ccc(O)cc2)c1=O	-3	0.2	76*	6	1
Cc1ccccc1NC(NC(=O)c1cccs1)C(Cl)(Cl)Cl (centres undefined)	99*	0	96*	12	0
CCCCc1ccc(NC(=O)c2c(C)noc2C)cc1	10	0.8	17	22	0.9
COc1ccc(NC(=O)CCCn2c(=S)[nH]c3ccccc3c2=O)cc1	11	0.4	59*	30	0.9
Cc1cc(NC(=O)CSc2nnc(-c3ccoc3C)n2N)no1	7	0.9	7	3	0.9
Cc1ccc(-n2c(SCC(=O)NCc3cccs3)nnc2-c2ccoc2C)cc1	93*	0.2	78*	25	0.1
COC(=O)C(Cc1c[nH]c2ccccc12)NC(=O)C(C)C (centres undefined)	18	0.9	8	8	0.8
CCOC(=O)c1cc(-c2ccc(OC(F)F)cc2)nc2c1c(=O)[nH]c(=O)n2C	nt	nt	nt	17	nt
CSc1ccc(CNc2ccc(Cl)cc2)cc1	96*	1	3	25	0
O=[N+]([O-])c1cccc(/C=N/Nc2nccnc2Cl)c1	60*	0.8	20	5	0.4
SMILES	CYP2C19 inh	CYP2C9 act	CYP2C9 inh	Measles CPE	CYP2C19 activ
Cc1nnc(NC(=O)c2cccc(S(=O)(=O)N3CC(c4ccccc4)CC3=O)c2)s1 (centres undefined)	-1	0.5	46	2	1
COc1ccc(OCCNc2cc(N3CCOCC3)ccc2[N+](=O)[O-])cc1	45	0.4	63*	4	0.6
O=C1c2ccccc2C(O)N1c1cccnc1 (centres undefined)	-18	1.1	-13	2	1.2
CCCCCCSc1nnc(-c2cnn(-c3ccccc3)c2-n2cccc2)n1C	47	0.4	61*	1	0.5
CCN(C(=O)c1cccs1)c1nnc(-c2ccncc2)s1	100*	0.3	71*	9	0
COc1ccc(/C=N/NC(=O)c2nn(-c3ccc(Cl)cc3)c(=O)c3c(N)scc23)cc1	8	0.5	48	12	0.9
O=C(Cn1c(-c2cscn2)nc2ccccc21)Nc1cc(F)ccc1F	64*	0.5	46	6	0.4
Cc1ccc(CSCC(=O)N2CCOCC2)cc1	75*	1.2	-15	3	0.3
